The panel holds about 83,000 compounds, 20% with a hit somewhere; the sample as a whole holds those more often.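 Negative percent growth values reflect cell death: -40 means 40% of the cells present at the start died, and -100 means all died.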 Activity calls are given as the source filed them. The calls were made as follows: active = growth percent below 10; inactive = the rest.
Key:
Assay in all cases: NCI-60 one-dose screen, 48 h (100 = growth as untreated, 0 = no growth, -100 = all killed)
[1] = tested on: SK-MEL-2 melanoma; conditions: 10 µM unless noted
[2] = tested on: EKVX NSCLC; conditions: 10 µM unless noted
[3] = tested on: SN12C renal; conditions: 10 µM unless noted
[4] = tested on: UO-31 renal; conditions: 10 µM unless noted
[5] = tested on: TK-10 renal; conditions: 10 µM unless noted
[6] = tested on: ACHN renal; conditions: 10 µM unless noted
[7] = tested on: CAKI-1 renal; conditions: 10 µM
[8] = tested on: A498 renal; conditions: 10 µM unless noted
[9] = tested on: CCRF-CEM leukemia; conditions: 10 µM unless noted
[10] = tested on: MOLT-4 leukemia; conditions: 10 µM unless noted

Measured: growth

CNC(=O)c1cc(N2CCc3cc(NC(=O)Nc4ccc(Cl)c(Cl)c4)ccc32)ccn1
inactive: [1] 84.3% | [2] 85.3% | [3] 86.1% | [4] 89.1% | [5] 99.3% | [6] 80.1% | [7] 82.2% | [8] 89.1% | [9] 86.5% | [10] 67.7%

ClC(Cl)c1nc(-c2cccs2)n2nc(-c3ccccc3)cc2n1
inactive: [1] 77.6% | [3] 50.6% | [9] 67.9% | [10] 44%
active: [2] -26.8% | [4] -53.7% | [5] -10.8% | [6] -23.5% | [7] -15% | [8] -78.5%

COc1cc(NC2=C(Cl)C(=O)c3nc(C)ccc3C2=O)cc(OC)c1
inactive: [2] 74.7% | [8] 71.1%
active: [1] 5.03% | [3] -63.3% | [4] -94.6% | [5] -50.1% | [6] -99.6% | [7] -96.5% | [9] 2.72% | [10] 8.29%

Cc1ccc(-n2cc(/C=C/C(=O)c3ccc(S(C)(=O)=O)cc3)c(-c3ccc(S(C)(=O)=O)cc3)n2)cc1
inactive: [1] 107% | [2] 93.2% | [3] 89.7% | [4] 85.5% | [5] 127% | [6] 93.3% | [7] 89.2% | [8] 84.6% | [9] 77.5% | [10] 71.9%

CC(C)C(=O)Nc1ccc(-c2nc(-c3cccc(O)c3)c(-c3ccnc(Br)c3)[nH]2)cc1
active: [10] 9.54%
inactive: [1] 44.1% | [2] 80.6% | [3] 63.5% | [4] 24% | [5] 81.1% | [6] 64.2% | [7] 45.1% | [8] 37.4% | [9] 17.3%

O=[N+]([O-])c1ccc(-c2nnc(SCc3ccc(O)c4ncccc34)n2-c2ccccc2)cc1
active: [3] 9.69% | [4] 7.34%
inactive: [1] 13.8% | [2] 40.5% | [5] 79.3% | [6] 29.3% | [7] 30.1% | [8] 70.8% | [9] 21% | [10] 43.2%

O=C(Cn1cc(CN2C(=O)c3ccc([N+](=O)[O-])cc3C2=O)nn1)Nc1ccccc1Br
inactive: [1] 114% | [2] 105% | [3] 103% | [4] 88.1% | [5] 104% | [6] 108% | [7] 103% | [8] 101% | [9] 95.1% | [10] 105%

Cn1cc(-c2nn3cc(-c4ccncc4)nc3s2)c2cc(Cl)ccc21
active: [10] 2.31%
inactive: [1] 76% | [2] 33.4% | [3] 61.2% | [4] 43.4% | [5] 116% | [6] 60.5% | [7] 51.3% | [8] 89.7% | [9] 10.5%

Nc1c(C(=O)c2ccccc2)sc2nc(-c3cnccn3)cc(-c3cccs3)c12
inactive: [1] 111% | [2] 95.6% | [3] 95.2% | [4] 88.4% | [5] 106% | [6] 98.3% | [7] 89.9% | [8] 106% | [9] 100% | [10] 105%

C#C[C@]1(O)CC[C@H]2[C@@H]3CC=C4c5sc(-c6cccc(F)c6)nc5CC[C@]4(C)[C@H]3CC[C@@]21C
inactive: [1] 91.9% | [2] 83.5% | [3] 89.6% | [4] 82% | [5] 121% | [6] 85.4% | [7] 92.4% | [8] 101% | [9] 75.1% | [10] 53.1%

CCN(CC)Cc1c(-c2cccc(OC(F)(F)F)c2)[nH]c2ccc(N3CCCC3)cc2c1=O
inactive: [1] 106% | [2] 90.6% | [3] 93.3% | [4] 77.7% | [5] 124% | [6] 98.4% | [7] 77.3% | [8] 104% | [9] 98.4% | [10] 69.4%

C=C(C)[C@@H]1CC[C@]2(C)[C@H](CC=C3[C@@H]4CC(C)(C)CC[C@]4(C(=O)NCC#CCN4CCN(C)CC4)CC[C@]32C)[C@@]1(C)CCC#N
inactive: [1] 94% | [2] 81.6% | [3] 76% | [4] 60% | [5] 83.9% | [6] 78.5% | [7] 30.7% | [8] 84.1% | [9] 48.9% | [10] 19%

CCCCCc1ccc(S(=O)(=O)N(C(C)=O)c2cccc(-c3csc(N(CCN4CCN(C)CC4)C(C)=O)n3)c2)cc1
inactive: [1] 92.8% | [2] 61.8% | [3] 62.6% | [5] 99.2% | [7] 20.5% | [8] 71.1%
active: [4] -69.2% | [6] -10.5% | [9] 4.61% | [10] -9.16%

COC(=O)c1c(C(=O)OC)c2n(CC(=O)Nc3cccc4cccnc34)c3ccccc3n2c1C(=O)c1ccc(C)cc1
inactive: [1] 102% | [2] 97.4% | [3] 92.5% | [4] 75.7% | [5] 108% | [6] 97.6% | [7] 104% | [8] 105% | [9] 95.4% | [10] 93.3%

CN1C(=O)N(C)C2Nn3c(s/c(=C\c4ccccn4)c3=O)=NC21 (stereo not given)
inactive: [1] 102% | [2] 99.7% | [3] 104% | [4] 88.1% | [5] 111% | [6] 100% | [7] 97.1% | [8] 105% | [9] 102% | [10] 110%

O=C(O)CNS(=O)(=O)c1ccc(Oc2ccc(S(=O)(=O)NCC(=O)O)cc2)cc1
inactive: [1] 104% | [2] 96.9% | [3] 93.5% | [4] 91.4% | [5] 101% | [6] 98.9% | [7] 91.4% | [8] 69.9% | [9] 100% | [10] 95.7%

Cc1ccc(/C=C/CC(=O)Nc2ccc(C(=O)Nc3ccc(F)cc3N)cc2)cn1
inactive: [1] 60.7% | [2] 63.4% | [3] 73.5% | [4] 58.9% | [5] 34.9% | [6] 80.8% | [7] 57.2% | [8] 38.9% | [9] 23.3% | [10] 45.1%

CC(C)Sc1nc(NC2CC2)c(C#N)c(-c2ccccc2)n1
inactive: [1] 124% | [2] 101% | [3] 57.8% | [4] 48.5% | [5] 123% | [6] 29.1% | [7] 68% | [8] 64.5% | [9] 85.1% | [10] 92.6%

Oc1ccc(CSc2nnc(-c3ccc(Br)cc3)n2-c2ccccc2)c2cccnc12
active: [4] 8.19%
inactive: [1] 39.4% | [2] 43.1% | [3] 35% | [5] 36.5% | [6] 27% | [7] 36.7% | [8] 63.8% | [9] 22.9% | [10] 32.3%

CCn1c2ccc(/C=N/NS(=O)(=O)CCN(C)C)cc2c2cc(/C=N/NS(=O)(=O)CCN(C)C)ccc21
inactive: [1] 105% | [2] 110% | [3] 99.3% | [4] 88% | [5] 88.1% | [6] 97% | [7] 82.1% | [8] 69.8% | [9] 103% | [10] 103%

CCC(=O)Nc1ccc(-c2nc(-c3cccc(O)c3)c(-c3ccnc(Br)c3)[nH]2)cc1
inactive: [1] 65.9% | [2] 88.4% | [3] 67.4% | [4] 69.7% | [5] 87.6% | [6] 82.8% | [7] 65.1% | [8] 70.5% | [9] 22.4% | [10] 39.9%

CC1(C)CC[C@]2(C(=O)N3CCCNCC3)CC[C@]3(C)C(=CC[C@@H]4[C@@]5(C)CCC(=O)C(C)(C)[C@@H]5CC[C@]43C)[C@H]2C1
inactive: [1] 108% | [2] 103% | [3] 98.7% | [4] 95.3% | [5] 97.1% | [6] 105% | [7] 89% | [8] 109% | [9] 90.6% | [10] 106%

CCOC(=O)c1nn(-c2ccc(C)cc2)c(=O)c2c(N)c(C#N)c(-c3ccc(OC)cc3)cc12
inactive: [1] 95.1% | [2] 84.7% | [3] 85.6% | [4] 80.5% | [5] 125% | [6] 93.6% | [7] 92% | [8] 118% | [9] 103% | [10] 114%

O=C(/C=C/c1cn(-c2ccccc2)nc1-c1ccc(Cl)cc1)c1cc2ccccc2oc1=O
inactive: [1] 88% | [2] 79.8% | [3] 31% | [4] 39.8% | [5] 113% | [6] 59.9% | [7] 29.2% | [8] 111% | [9] 50.7% | [10] 55.3%

COc1ccc(/C=N\NC(=O)c2ccc3nc(-c4ccc(Br)cc4)[nH]c3c2)cc1
inactive: [1] 96.9% | [2] 39.6% | [3] 17.1% | [4] 75.9% | [5] 51.6% | [6] 35.1% | [7] 35% | [8] 82% | [9] 53.2% | [10] 61.9%

O=C(NNc1nc2cc(F)cc(F)c2n2cccc12)c1ccncn1
active: [2] 7.66% | [9] 5.12% | [10] 4.2%
inactive: [1] 22% | [3] 19.6% | [4] 17.3% | [5] 10% | [6] 11.6% | [7] 16.5% | [8] 22.2%

From PubChem BioAssay (NCI)
